Assay outcomes (PubChem)
Compounds with a hit are over-represented: about 1.3% of the library has one in this group of screens.
LANA-H2B inh: blockers of LANA interaction with H2A/H2B – biochemical, FP readout, HTS, primary screen; cell-free LANA-H2A/H2B peptide, fluorescence polarization; inhibition, % (test concentration not listed); hit rate 0.6% among 320,000; AID 2629, 2010; in the data active = inhibition mostly above about 10%, no sharp cut-off; inactive = mostly below about 6.7%
Target sequence (Q9QR71 whole entry, looked up): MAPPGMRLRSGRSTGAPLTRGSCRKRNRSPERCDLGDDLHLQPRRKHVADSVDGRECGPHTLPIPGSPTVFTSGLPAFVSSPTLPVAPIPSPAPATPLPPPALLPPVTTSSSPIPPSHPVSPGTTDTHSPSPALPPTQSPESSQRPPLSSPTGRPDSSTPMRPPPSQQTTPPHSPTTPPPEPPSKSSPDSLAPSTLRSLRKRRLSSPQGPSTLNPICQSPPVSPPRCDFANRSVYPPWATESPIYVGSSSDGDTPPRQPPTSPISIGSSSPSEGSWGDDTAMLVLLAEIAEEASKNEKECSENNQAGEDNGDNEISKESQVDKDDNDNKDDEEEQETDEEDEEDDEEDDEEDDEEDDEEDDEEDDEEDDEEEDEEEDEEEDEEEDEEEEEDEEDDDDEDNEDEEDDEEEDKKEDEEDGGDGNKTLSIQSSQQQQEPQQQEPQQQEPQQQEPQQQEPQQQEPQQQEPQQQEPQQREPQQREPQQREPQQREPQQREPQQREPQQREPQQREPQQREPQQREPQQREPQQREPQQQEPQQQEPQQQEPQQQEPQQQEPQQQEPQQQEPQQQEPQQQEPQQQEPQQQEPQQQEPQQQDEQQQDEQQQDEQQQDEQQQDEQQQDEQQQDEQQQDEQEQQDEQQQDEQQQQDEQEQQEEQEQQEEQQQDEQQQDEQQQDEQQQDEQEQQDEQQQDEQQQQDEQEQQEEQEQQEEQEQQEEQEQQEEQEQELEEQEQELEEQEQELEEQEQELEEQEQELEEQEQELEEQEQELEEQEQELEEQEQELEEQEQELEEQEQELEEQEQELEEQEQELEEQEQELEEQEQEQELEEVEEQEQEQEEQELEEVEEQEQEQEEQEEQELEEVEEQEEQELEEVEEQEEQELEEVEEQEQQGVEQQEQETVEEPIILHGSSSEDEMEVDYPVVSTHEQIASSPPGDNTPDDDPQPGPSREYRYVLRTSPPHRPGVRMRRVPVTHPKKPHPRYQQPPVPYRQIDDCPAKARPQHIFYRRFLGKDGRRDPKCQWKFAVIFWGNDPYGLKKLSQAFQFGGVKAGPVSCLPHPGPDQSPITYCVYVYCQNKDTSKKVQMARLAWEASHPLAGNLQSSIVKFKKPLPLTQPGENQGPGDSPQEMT
Keap1-Nrf2 PPI: Keap1-Nrf2 protein-protein interaction inhibitors, primary screen, biochemical, fluorescence polarization, single point | Kelch-like ECH-associated protein 1 (Homo sapiens), Q14145 | hit rate 0.15% among 340,000 | AID 504523, 2011 | inhibition, % at 9.4 µM | Keap1 Kelch-Nrf2 peptide fluorescence polarization, 1536-well; in the data active = inhibition above about 12%;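 also: human Keap1 Kelch domain with fluorescein labeled Nrf2 9mer peptide probe; 0% = neutral control wells and 100% = peptide positive control; higher means more block of Keap1 binding to Nrf2 peptide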
cardiac RTF act: cardiac RTF calcium sensitivity activators, primary screen, biochemical, IANBD-TnC fluorescence, EC20 calcium | AID 493008, 2010 | IANBD-labeled TnC RTF fluorescence at EC20 calcium; 0% EC20 calcium, 100% full calcium | activation, % at 7.2 µM | Troponin I, cardiac muscle (Homo sapiens) + Troponin T, cardiac muscle (Homo sapiens) + … | hit rate 0.24% among 340,000;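 active = activation above the mean over all tested compounds plus 3 SD, cut at about 30% in these data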;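 also: rise in fluorescence read as greater calcium sensitivity of cardiac thin filaments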
Cardiac RTF inh: cardiac RTF calcium sensitivity inhibitors, primary screen, biochemical, IANBD-TnC fluorescence, EC70 calcium; Troponin I, cardiac muscle (Homo sapiens) + Troponin T, cardiac muscle (Homo sapiens) + …; IANBD-labeled cardiac RTF, Ca2+ fluorescence; inhibition, % at 7.15 µM; hit rate 0.12% among 340,000; AID 493244, 2011;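 active = inhibition above the mean inhibition of all tested compounds plus 3 SD, cut at about 17% in these data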;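 also: assay run at fixed EC70 calcium of 1.6 mM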
C-LANA FP: inhibitors of KSHV C-LANA binding to DNA, primary screen, biochemical, fluorescence polarization, FAM-LBS DNA, MBP-C-LANA, single point; Kaposi's sarcoma herpesvirus LANA C-terminal domain (residues 932-1162) DNA binding; inhibition, % at 9 µM; hit rate 0.078% among 340,000; AID 504423, 2011;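 active = highest replicate inhibition at or above 60% at 9 µM, even if other replicates fall short; inactive = all replicates below 60% inhibition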;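 also: 0% = neutral control wells and 100% = 4 µM acridine orange control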
E coli Lon inh: inhibitors of E. coli Lon protease, primary screen, biochemical, fluorescence polarization. P0A9M0. purified E. coli Lon protease. inhibition, % at 7.94 µM. hit rate 0.42% among 360,000; in the data active = inhibition above about 13%, passing the limit was not always enough;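 also: 0% = enzyme with probe and DMSO and 100% = no enzyme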
* marks the source's active call; other numbers are inactive results.

`N#CC1=C(N)SC(N)=C(C#N)C1c1ccnc2ccccc12` gave LANA-H2B inh 4.6, Keap1-Nrf2 PPI -39.9, cardiac RTF act 6.0, Cardiac RTF inh -18.0, C-LANA FP -6.0 and E coli Lon inh -202.8.
For COc1ccc(N2CCN(C(=O)CCS(=O)(=O)c3ccc(OC)cc3)CC2)cc1 the results were LANA-H2B inh -2.7, Keap1-Nrf2 PPI -9.5, cardiac RTF act -3.8, Cardiac RTF inh -6.5, C-LANA FP 1.5 and E coli Lon inh -8.6.
Screening CC1(C(=O)NC2CCN(Cc3ccccc3)CC2)CCN1Cc1ccc2ccccc2c1 (stereo unspecified) returned E coli Lon inh 1.4.
Screening COc1cccc(NC(=O)C2CC(=O)OC23CCOC(C)(C)C3)c1 (stereo unspecified) returned LANA-H2B inh 13.1*, Keap1-Nrf2 PPI 0.3, cardiac RTF act 1.2, Cardiac RTF inh -18.6, C-LANA FP -7.5 and E coli Lon inh -1.3.
COc1ccc(Cl)cc1NC(=O)C/C(C)=N/NC(=O)c1ccccc1[N+](=O)[O-] was read as LANA-H2B inh 4.4, Keap1-Nrf2 PPI -3.5, cardiac RTF act -0.7, Cardiac RTF inh 0.3, C-LANA FP -1.8 and E coli Lon inh 4.3.
CC(=O)Nc1ccc(S(=O)(=O)N(C)CC(=O)OC2CCCCC2=O)cc1 (stereo unspecified) was read as LANA-H2B inh 58.9*, Keap1-Nrf2 PPI -1.6, cardiac RTF act -2.7, Cardiac RTF inh 3.1, C-LANA FP -0.4 and E coli Lon inh 0.7.
COC(=O)C1=C(C)NC(C)=C(C(=O)OC)C1C1CC=CCC1 (stereo unspecified) was read as LANA-H2B inh 8.1*, Keap1-Nrf2 PPI 2.1, cardiac RTF act 0.9, Cardiac RTF inh -4.7, C-LANA FP -1.0 and E coli Lon inh -7.0.
For O=C(O)c1ccc2c3c(cccc13)C(=O)N(c1ccccc1)C2=O the results were LANA-H2B inh 3.2, Keap1-Nrf2 PPI -1.3, cardiac RTF act 3.5, Cardiac RTF inh -1.3, C-LANA FP 5.3 and E coli Lon inh -7.9.
For CCN(CC(=O)Nc1ccc(NC(C)=O)cc1)C(=O)c1ccc2c(c1)OCO2 the results were LANA-H2B inh 22.1*, Keap1-Nrf2 PPI 2.8, cardiac RTF act 2.3, Cardiac RTF inh 0.5, C-LANA FP 0.7 and E coli Lon inh 9.2.
COc1ccc(Nc2nc(C(=O)N3CCc4ccccc4C3)cs2)cc1 was read as LANA-H2B inh 19.4*, Keap1-Nrf2 PPI -5.2, cardiac RTF act 0.4, Cardiac RTF inh -6.9, C-LANA FP -0.4 and E coli Lon inh -3.7.
O=C(/C=C/c1cccc([N+](=O)[O-])c1)NCCSCc1cccc(Cl)c1 was read as LANA-H2B inh -1.4, Keap1-Nrf2 PPI -3.3, cardiac RTF act 2.9, Cardiac RTF inh 1.7, C-LANA FP -0.7 and E coli Lon inh 3.5.
Screening CC(C)C(=O)Nc1nnc(CCN2CCOCC2)s1 returned LANA-H2B inh 17.6*, Keap1-Nrf2 PPI -6.1, cardiac RTF act -4.4, Cardiac RTF inh 3.3, C-LANA FP -1.0 and E coli Lon inh 6.5.
For O=C1CC2(CCN(C(=O)c3cccc(Cl)c3)CC2)Oc2ccccc21 the results were LANA-H2B inh 1.6, Keap1-Nrf2 PPI 0.7, cardiac RTF act 3.1, Cardiac RTF inh -11.6, C-LANA FP 0.9 and E coli Lon inh -13.6.
`COc1ccc(S(=O)(=O)CCC(=O)N2CCN(c3ccc(C(C)=O)cc3)CC2)cc1` gave LANA-H2B inh 13.1*, Keap1-Nrf2 PPI -5.1, cardiac RTF act 2.6, Cardiac RTF inh -19.6, C-LANA FP -0.4 and E coli Lon inh 1.8.
CCN(CC)CCNC(=O)c1cn(CC)c2ccc(S(=O)(=O)N3CCOCC3)cc2c1=O was read as LANA-H2B inh 8.5*, Keap1-Nrf2 PPI -5.6, cardiac RTF act -1.0, Cardiac RTF inh -3.7, C-LANA FP 0.0 and E coli Lon inh -2.9.
COc1ccc(C)cc1NC(=O)CSc1nc(=O)n(CCCN2CCOCC2)c2c1CCCC2 was read as LANA-H2B inh 3.4, Keap1-Nrf2 PPI -3.2, cardiac RTF act -6.0, Cardiac RTF inh 9.3, C-LANA FP -0.8 and E coli Lon inh 3.2.
